Bioassay records as filed in PubChem.
FXN GAA850 act – FXN promoter activators, primary screen, cell-based, luciferase luminescence, HEK293 lucGAA850 | HEK293 lucGAA850 FXN promoter luciferase reporter, 24 h; percent of 10 µM SAHA response | activation, % at 6 µM | 0.56% of 360,000 active | AID 540364, 2011;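 active = activation above the average of all compounds screened plus 3 SD, cutoff fixed separately per campaign, cut at about 7.5% in these data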;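 also: 0% = DMSO wells and 100% = 10 µM SAHA wells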
NR0B1 inh – DAX1 (NR0B1) inhibitors, primary screen, cell-based, HEK293, Gal4-DAX1, luciferase luminescence; HEK293 Gal4-DAX1 luciferase reporter; 0.99% of 340,000 active; Nuclear receptor subfamily 0 group B member 1 (Homo sapiens), P51843; inhibition, % at 6.75 µM;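 active = inhibition above the mean over all tested compounds plus 3 SD, cut at about 4.2% in these data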;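 also: 0% = DAX1-transfected cells with DMSO and 100% = empty-vector control cells with DMSO; inhibition shows as a rise in luminescence from relieved DAX1 repression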
Target sequence (P51843 207-470 limits assumed): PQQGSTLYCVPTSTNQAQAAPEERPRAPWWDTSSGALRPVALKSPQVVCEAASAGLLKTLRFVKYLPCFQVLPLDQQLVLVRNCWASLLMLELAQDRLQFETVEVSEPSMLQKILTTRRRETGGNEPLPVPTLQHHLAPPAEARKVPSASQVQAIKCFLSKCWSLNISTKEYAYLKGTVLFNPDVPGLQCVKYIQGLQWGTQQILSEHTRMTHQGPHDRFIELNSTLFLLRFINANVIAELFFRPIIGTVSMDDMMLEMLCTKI
AHR activator – AHR activators, primary screen, cell-based, luminescence, luciferase reporter, human | AHR-responsive luciferase reporter cells | activation, % at 5 µM | 2.5% of 320,000 active; in the data active = activation above about 47%;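 also: 0% = vehicle wells and 100% = reference agonist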
HSF1 inhib – HSF1 inhibitors in luciferase reporter cells, primary screen, cell-based, NIH3T3, luminescence. NIH3T3-HGL HSE-luciferase, MG132-induced, luminescence 8 h; stronger effect = lower value. activity change, negative = inhibition, % at 7.5 µM (by protocol). 0.77% of 300,000 active. AID 2098, 2009;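 active = more than half of replicate wells show activity change below -50%, luminescence cut by over half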;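 also: luciferase reports HSF-1 transcriptional activity via heat shock element; 0% = median of DMSO wells and -100% = zero luminescence signal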
HSF1 activator – HSF-1 activators, primary screen, NIH3T3-HGL cells, MG132 stress, luminescence, single point | NIH3T3-HGL HSF-1 luciferase reporter, 8 h; 100% = twice DMSO control signal | activation, % at 9 µM | 1.7% of 300,000 active | AID 504408, 2011;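 active = mean replicate activation of at least 50% with a set share of replicates each reaching 50%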;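 also: 0% = median of the neutral control wells and 100% = twice that signal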
Numbers without * were called inactive; . = not tested or not shown. Most compounds without a hit are left out; they make up all but 5.4% or so of the library.

SMILES | FXN GAA850 act | NR0B1 inh | AHR activator | HSF1 inhib | HSF1 activator
Nn1c(SCC(=O)Nc2ccc(OC(F)F)cc2)nnc1-c1ccco1 | 2 | -1 | 16 | 14 | 28
CCCCn1nnnc1SCC(=O)N1CCN(C(=O)c2ccco2)CC1 | -2 | 0 | 3 | -3 | -17
Cc1ccnc(NC(=O)c2oc3ccccc3c2C)c1 | 3 | 0 | 44 | 12 | 25
CN(C)S(=O)(=O)N1CCc2ccccc2C1 | -2 | 4.3* | 0 | -4 | 4
CCCc1cc(=O)[nH]c(SCCCCN2C(=O)c3ccccc3C2=O)n1 | 4 | -2 | 4 | 11 | 13
Cc1ccc(C)c(NC(=O)CSc2nnc(-c3ccccc3)o2)c1 | 1 | 0 | 6 | 1 | -1
Cc1ccc2nc(-c3ccncc3)c(NC3CCCC3)n2c1 | -1 | 5.0* | 9 | -1 | -4
CC(=O)Nc1nc(C)nc(-c2ccccc2OC(C)=O)n1 | 1 | 0 | 6 | -43 | -50
CN(C)c1ccc(/C=N/NC(=O)c2ccc3c(c2)OCCO3)cc1 | 1 | 1 | 30 | -55* | -58
COc1ccc(-n2c(=O)c3ccccc3c3ccccc3c2=O)cc1 | 2 | 0 | 2 | 2 | 15
Cc1c(Br)cccc1NC(=O)c1sccc1-n1cccc1 | -1 | -1 | . | 22 | 21
COc1ccc(-n2nnnc2/C=C\Nc2ccc(C)cc2)cc1 | 1 | 0 | 1 | 0 | 8
CCOC(=O)COc1c(Br)cc(/C=C2\SC(=O)N(CC(=O)N3CCCC3)C2=O)cc1OC | 1 | 4.7* | 0 | 11 | 2
COc1cc2ncnc(NCc3ccc(Cl)cc3)c2cc1OC | -1 | 1 | 12 | 4 | 25
CC(=O)Oc1ccc(/C(C)=N/N2CCN(Cc3ccc(C)cc3)CC2)cc1 | 0 | 0 | 2 | 2 | 4
C/C(=N\N=C(/C)c1cccc(N)c1)c1cccc(N)c1 | -1 | . | -1 | 28 | 64*
O=C(NCc1ccccn1)c1ccc2c(c1)N(Cc1ccccc1)CCS2 | 0 | 1 | 6 | 8 | 19
CC(/C=N/NC(=O)c1ccccc1F)c1ccccc1 (stereo unspecified) | 3 | 6.6* | 3 | 6 | -1
COc1ccc(OCc2cccc(C(=O)Nn3cc([N+](=O)[O-])cn3)c2)cc1 | 0 | -4 | -12 | -54* | -60
CC(C)(C)C(=O)Cn1c(=N)n(Cc2ccccc2)c2ccccc21 | 1 | 0 | 1 | 7 | 10
O=C(Nc1ccc(F)cc1)Nc1ccc2c(c1)OCO2 | 2 | 0 | 67* | 17 | 34
CCC1CCCCN1CCCNC(=O)CCC(=O)N1CCOc2ccccc21 (stereo unspecified) | 2 | 1 | 0 | -3 | 3
COc1ccccc1NC(=O)Cn1c(=O)c(N(C)C)c(N)n(C)c1=O | 2 | 0 | 3 | -71* | -76
Cc1cc(=O)nc2c3ccccc3n(CC(=O)NC3CCCCC3)n12 | 1 | 1 | 12 | -8 | -25
Oc1ccc(C=NN=Cc2ccco2)c(O)c1 | 5 | 5.5* | . | -34 | -34
SMILES | FXN GAA850 act | NR0B1 inh | AHR activator | HSF1 inhib | HSF1 activator
O=C1c2[nH]c3ccccc3c2CC1N1C(=O)c2ccccc2C1=O (stereo unspecified) | 1 | 2 | . | . | .
O=C(Cc1cccs1)Nc1nc2c(ccc3ccccc32)s1 | 0 | 0 | 60* | 15 | 10
COc1ccccc1CNc1ccc([N+](=O)[O-])cc1C | 2 | . | 4 | 27 | 55*
Nc1nc(-c2ccc(Br)cc2)cs1 | 4 | 0 | 9 | -6 | 23
c1ccc(-c2ccccn2)nc1 | 2 | -1 | -2 | 1 | -11
N#C/C(=C(/O)c1ccc([N+](=O)[O-])o1)c1nc2ccccc2[nH]1 | -4 | 2 | 7 | -7 | -2
Cc1cc2ccccn2c1C(=O)Nc1ccccc1 | 1 | 1 | 60* | 3 | -13
CCN(CC)c1ccc(C(=O)OCc2c(C)noc2C)cc1 | -1 | -1 | 3 | 4 | 2
O=C(C1CCC(Cn2c(=S)[nH]c3ccccc3c2=O)CC1)N1CCOCC1 (stereo unspecified) | -1 | 5.7* | -2 | 8 | 33
COc1ccc(Oc2ccc(/C=C/C(=O)c3ccc(O)cc3)cc2[N+](=O)[O-])cc1 | -4 | -3 | -1 | 34 | 77*
COc1cc(/C=N/NC(=O)c2cc(-c3ccccc3)sc2N)cc(OC)c1OC | . | . | 49* | 5 | -7
O=C(O)c1ccc(-c2nc(-c3ccccc3)cs2)cc1 | 4 | 6.5* | 11 | 25 | 49
CCOC(=O)c1cc2c(ccc3nc(C)c(C)c32)[nH]c1C | 3 | -1 | 8 | 5 | 39
COc1ccc(-c2cc(C(F)(F)F)c(C#N)c(SCC(=O)O)n2)cc1 | -1 | 0 | 26 | -5 | -1
CC(C)(C)c1ccc(OCC(=O)NCCN2CCOCC2)cc1 | -1 | 0 | 8 | -3 | 8
CC(=O)N1c2ccccc2Oc2cc3ccccc3cc21 | 5 | 2 | 65* | 15 | 18
N#C/C(=C\c1ccc(-c2ccc(C(=O)O)cc2)o1)C(=O)Nc1ccc(F)cc1 | 0 | -1 | 77* | 1 | 11
CCOC(=O)c1c(C)n(C)c2ccc(O)c(CN(CC)CC)c12 | 0 | 1 | 20 | 3 | 15
Cc1oc2ccc(NS(=O)(=O)c3ccc(C(C)(C)C)cc3)cc2c1C(=O)Nc1ccccc1 | 3 | 0 | 4 | 18 | 61*
Cc1ccc(S(=O)(=O)N(C)C)cc1NC(=S)NNC(=O)C(N)=O | 1 | . | 1 | -2 | -3
Clc1ccc(Nc2ncnc3ccc(Br)cc23)cc1 | -8 | -1 | 67* | -21 | -21
c1ccc(CSc2cc3ccccc3[nH]2)cc1 | 3 | 2 | 23 | -4 | 12
CCN(CCn1cccn1)Cc1c(C(=O)N2C[C@@H](C)O[C@@H](C)C2)nc2ccc(Cl)cn12 | 4 | 0 | 5 | 2 | -15
Oc1ccc(/C=N/Nc2nc(-c3cccnc3)nc3ccccc23)c(O)c1 | -4 | -3 | 7 | 3 | 19
